These results are taken from PubChem BioAssay AID2685 (National Center for Advancing Translational Sciences (NCATS), 2010).

Structures are written as SMILES. Among all 320,000 compounds or so, about 2,100 (0.66%) were called active. Roughly 53% stayed inconclusive and do not appear here. This is one part of a sample in which actives are shown more often than they occur. The call rests on the fitted dose curve; in most records, active means well fitted inhibition curve with a large enough effect in the signal ratio, with a control signal flat (not every such curve was filed as active); inconclusive means small, poorly fitted or top-dose-only effect, or effect the other way, or a change in a side signal; inactive means flat fitted curve, though single readings scatter; the % refers to the signal ratio.
Potency means the concentration at half of the fitted maximal effect.

This experiment can be described thus: qHTS Assay for Lipid Storage Modulators in Drosophila S3 Cells.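 On cell number change: cells counted by Cell Tracker Red CMTPX staining in the red channel.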 On lipid storage change, negative = inhibition: on the % scale 0 is the no-effect control and ±100 the full control effect. As to conditions: BODIPY lipid droplet fluorescence, 18-24 h, cells fed with added oleic acid; cell number change: measured here: cell count max response; series mostly up to 46.1 µM; lipid storage change, negative = inhibition: at the top concentration. Put shortly:
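Drosophila S3 cells loaded with oleic acid (400 uM, as added) and compounds at several concentrations; lipid droplets imaged by 488-nm laser-scanning cytometry, 500–530 nm intensity and object ratio to cell channel. Percent activity normalized to 20 uM Triacsin C.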
(Quantitative high-throughput screening tests each substance at several concentrations.)
In the case of `Cc1[nH]n(-c2ccc([N+](=O)[O-])cc2)c(=O)c1C=NCC1CCCO1` (stereo unspecified), the outcome is “inactive [at 9.22 µM]”.
On to `O/N=C1\CCCc2c1nc(-c1ccccc1F)n2O`, for which the “lipid storage change, negative = inhibition” value was 12.7% (inactive).
For the molecule `CS(=O)(=O)c1ccccc1-c1nnc(NC(=O)c2ccc(S(=O)(=O)N3CCCC3)cc2)o1`, the outcome was “inactive [at 0.0737 µM]”.
As to `O=C(NC1CCCC1)C(c1ccccc1)N(Cc1cccnc1)C(=O)Cc1cccs1` (stereo unspecified), the “lipid storage change, negative = inhibition” value was 17.7% (inactive) and the cell number change was -1.03%.
As to `O=C1[C@H](O)[C@@H](O)C(=O)N1Cc1ccccc1`, the outcome was inactive and the cell number change came to 24.4%.
As for `Fc1ccc(CNn2cnnc2SCc2ccc(F)cc2)cc1`, the “lipid storage change, negative = inhibition” value was 5.62% (inactive) and the cell number change was determined as 9.34%.
For the molecule `COc1ccc(CCNC(=O)C2CCN(c3nccc(C)n3)CC2)cc1`, the “lipid storage change, negative = inhibition” value is 13.8% (inactive) and the cell number change was 5.66%.
Taken in the same sequence, the figures for `CCO[C@@H]1OC(C(=O)NC2CC2)=C[C@H](c2csc3ccccc23)[C@H]1CCCO` were -22.9% (inactive) and 0.265%.
Taken in the same sequence, the figures for `CN(C)CCN(C(=O)c1ccc(C(=O)c2ccccc2)cc1)c1nc2cc3c(cc2s1)OCO3` were 18.9% (inactive) and 29%.
Regarding `Cc1ccc(S(=O)(=O)N2CCOCC2)cc1NC(=O)COc1ccc(C(=O)c2ccccc2)cc1`, the Potency is 7.31 µM (active) and the cell number change is 12.9%.
Take `CCOC(=O)CN1C(=O)C2(OCCCO2)c2ccccc21`: the Potency was 23.1 µM (active).
As to `Cc1ccc(-c2ccc(CCC(=O)O)n2Cc2ccco2)cc1`, the “lipid storage change, negative = inhibition” value was 1.97% (inactive) and the cell number change turned out to be 19.5%.
`CN1CCN(c2nc(C(N)=O)cc(-c3ccccc3)n2)CC1`: the “lipid storage change, negative = inhibition” value is 5.39% (inactive) and the cell number change is -10.6%.
Turning to `O=c1oc(-c2cccs2)nc2sc3c(c12)CCCCC3`, the “lipid storage change, negative = inhibition” value was -9.97% (inactive) and the cell number change amounted to 7.26%.
Taken in the same sequence, the figures for `CC1(C)CC(=O)N(c2ccc(C#N)cc2)C(=O)C1` were 2.37% (inactive) and -0.525%.
Consider `Cc1ccc(C(C)(C)C)cc1S(=O)(=O)N1CCC(C(=O)N2CCN(c3ccc(O)cc3)CC2)CC1`, for which the Potency was 3.66 µM (active) and the cell number change was -13.6%.
`O=C(NCc1ccc(Cl)cc1)c1cc([N+](=O)[O-])ccc1Cl`: the “lipid storage change, negative = inhibition” value is -6.86% (inactive) and the cell number change is 16.3%.
`COc1ccc2c(c1)C1=NN(/C(C)=C\C(C)=O)C(c3ccccc3)C1CC2` (stereo unspecified): the “lipid storage change, negative = inhibition” value was -2.18% (inactive) and the cell number change is -20.1%.
For `CC(=O)Oc1ccc(C(=O)Nc2ccc(S(=O)(=O)N3CCOCC3)cc2)cc1`, the molecule was classed as inactive and the cell number change came out at -28%.
Regarding `CN1c2ccccc2C(O)=C(C(=O)Nc2ccccc2)S1(=O)=O`, the “lipid storage change, negative = inhibition” value was 15.4% (inactive).
Take `COc1cccc(-c2noc(CCCC(=O)N3CCOCC3)n2)c1`: the “lipid storage change, negative = inhibition” value is -11.5% (inactive) and the cell number change is -4.07%.
Turning to `CCCn1nc(C(=O)N2CCN(S(=O)(=O)c3ccc(C)c(C)c3)CC2)c2ccccc2c1=O`, the Potency is 11.6 µM (active) and the cell number change is 29.1%.
For `Cc1ncoc1C(=O)Nc1cccc(Cl)c1C`, the call was inactive.
`CC(=O)C(=Nc1ccccc1Cl)NNc1ccc(Cl)cc1`: the Potency is 23.1 µM (active) and the cell number change is -39.5%.
Turning to `COc1ccc(C2=NN(C(=O)CSc3ncccn3)C(c3ccc(C)cc3)C2)cc1` (stereo unspecified), the result was inactive and the cell number change is -13.1%.
With `CSC1=NNC(c2ccc(C(C)(C)C)cc2)=NN1`, the “lipid storage change, negative = inhibition” value was 3.5% (inactive) and the cell number change is 21%.
Taken in the same sequence, the figures for `COc1ccc(Oc2cccc(Cl)c2CNC(=O)CCCC(=O)O)cc1` were 19% (inactive) and -4.23%.
Taken in the same sequence, the figures for `Cc1ccc(NC(=O)C(=O)NCCc2c[nH]c3ccccc23)cc1C` were 3.29% [at 9.22 µM] (inactive) and 15%.
The matching figures for `CN(C(=O)c1ccc(=O)[nH]c1)C1(C(=O)NC2CCCCC2)CCCCC1`: -8.5% (inactive) and -13.5%.
For the molecule `CC(NC(=O)c1ccco1)c1nc(-c2ccccc2)no1` (stereo unspecified), the Potency was 25.9 µM (active) and the cell number change is 24.3%.
On to `Cc1cc(C)c(NC(=S)N2CCC(N(C)CC3CCCO3)CC2)c(C)c1` (stereo unspecified), for which the Potency was 25.9 µM (active) and the cell number change came out at 6.74%.
Turning to `CCOC(=O)C1CCN(C(=O)CSc2c3c(nc4ccccc24)CCC3)CC1`, the call was inactive and the cell number change was 8.19%.
For the molecule `COc1ccc(CNC(=O)C/C(C)=N/NC(=O)C23CC4CC(CC(C4)C2)C3)cc1`, the “lipid storage change, negative = inhibition” value was 3.76% (inactive) and the cell number change was found to be 9.74%.
The matching figures for `CC(C)CCNC(=O)c1cc([N+](=O)[O-])ccc1N1CCOCC1`: -1.77% (inactive) and -14%.
Take `CC1=CC(C)(C)NC(=S)N1C(C)c1ccccc1` (stereo unspecified): the “lipid storage change, negative = inhibition” value was 9.59% (inactive) and the cell number change was 20.7%.
For `O=C(CSc1ncnc2ccccc12)Nc1ccc2c(c1)OCCO2`, the “lipid storage change, negative = inhibition” value was 24.4% (inactive).
Take `CN(C)CCn1c2ccccc2c2nc3ccc([N+](=O)[O-])cc3cc21`: the Potency is 7.31 µM (active) and the cell number change was -46.5%.
`CC(=O)c1ccc(N2CCN(C(=O)Nc3ccc(F)cc3F)CC2)cc1`: the “lipid storage change, negative = inhibition” value is 1.35% (inactive) and the cell number change stood at 18.2%.
Taken in the same sequence, the figures for `COc1ccc(NC2CCCN(C(=O)CSc3ccccn3)C2)cc1OC` (stereo unspecified) were -17.1% (inactive) and -4.53%.
On to `CC(C)Cc1nnc(NC(=O)C2=COCCO2)s1`, for which the “lipid storage change, negative = inhibition” value was 3.82% (inactive) and the cell number change amounted to -9.23%.
Take `COc1ccc(C(C)=O)cc1COC(=O)CNC(=O)c1ccc(Cl)cc1`: the “lipid storage change, negative = inhibition” value is -8.38% (inactive) and the cell number change is -0.097%.
`COC(=O)COc1ccc(S(=O)(=O)N2CCCCCC2)cc1`: the molecule was classed as inactive and the cell number change came to 19.9%.
Consider `CCS(=O)(=O)N1Cc2ccccc2CC1C(=O)Nc1ccc(NC(C)=O)cc1` (stereo unspecified), for which the outcome was inactive.
As to `O=C(Nc1ccccc1NC(=O)c1ccco1)c1ccco1`, the “lipid storage change, negative = inhibition” value was 5.64% (inactive) and the cell number change is -11%.
Taken in the same sequence, the figures for `CC1=CC(C)(C)N(C(=O)CSc2nnc(N)s2)c2cc(C)c(C)cc21` were 9.13% (inactive) and 6.05%.
Take `CCOC(=O)C1=C(CN2CCN(C(=O)c3ccco3)CC2)NC(=O)NC1c1ccc(F)cc1` (stereo unspecified): the molecule was called inactive and the cell number change came out at -24.3%.
In the case of `CC1(C)CC(=O)C2=C(C1)Oc1ncn(Cc3ccco3)c(=N)c1C2c1ccccc1` (stereo unspecified), the molecule was classed as inactive and the cell number change was -0.936%.
With `COc1cc(CO)cc(Br)c1OCC(=O)O`, the Potency is 2.06 µM (active) and the cell number change was 9.61%.
Regarding `O=C(NC1CCN(C(=O)Nc2ccc(F)cc2)CC1)c1ccccc1F`, the Potency was 6.51 µM (active).
Regarding `CC(=O)Nc1ncc(Cc2cccc(Cl)c2Cl)s1`, the molecule was classed as inactive.
On to `COc1ccc(N(C)S(=O)(=O)c2cccc(C(=O)Nc3nnc(C4CC4)s3)c2)cc1`, for which the call was inactive.
On to `CC1CCN(c2cc(C#N)c(C#N)cc2[N+](=O)[O-])CC1`, for which the Potency was 23.1 µM (active) and the cell number change is 0.344%.
Consider `O=C(O)c1c2c(nc3ccc(F)cc13)CCC2`, for which the “lipid storage change, negative = inhibition” value was -2.17% (inactive) and the cell number change worked out at -14.4%.
Take `O=C(NCCN1CCCCC1)Nc1cccc(F)c1`: the “lipid storage change, negative = inhibition” value was 15.7% (inactive) and the cell number change was determined as -5.7%.
`O=C1/C(=C/c2ccsc2)N2CCC1CC2`: the “lipid storage change, negative = inhibition” value was -0.371% (inactive) and the cell number change was determined as -5.13%.
Taken in the same sequence, the figures for `O=C1CSC(c2cccnc2)N1c1ccc(Cl)cc1` (stereo unspecified) were -4.47% (inactive) and -17.2%.
